Tau fibril FP = inhibitors of human tau fibril formation; P10636; K18 P301L tau heparin fibrillization, Alexa594 FP, 6 h; Potency, µM (highest dose often 57.7 µM), for inactives: at the highest dose activity, negative = inhibition, actives largely listed as inhibitors; 280,000 tested, 0.39% active; note: nearly all actives have a fitted effect of over 55% in size
Target sequence (P10636 561-689 P618L limits assumed): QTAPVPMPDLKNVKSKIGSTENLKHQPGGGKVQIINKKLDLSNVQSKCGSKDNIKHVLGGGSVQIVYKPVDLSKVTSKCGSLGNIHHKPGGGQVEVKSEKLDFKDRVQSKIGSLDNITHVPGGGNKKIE
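FP of Alexa 594-tau after heparin (20 uM) induction. Substrate: human K18 P301L, 15 uM unlabeled, 0.24 uM labeled. Buffer 100 mM sodium acetate pH 7. 6 hr, 37 C.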
RGS12 GoLoco inh = blocks human Gai1 binding to RGS12 GoLoco peptide, red readout. P63096. 230,000 tested, 0.44% active. Gai1:RGS12 GoLoco peptide FP, rhodamine, 10 min. Potency, µM (top dose mostly 61.6 µM), inactives show at the highest dose activity, negative = inhibition, most hits filed as inhibitors; active = well fitted inhibition curve with a large enough effect, not every such curve was filed as active; inactive = no such curve, though single readings can be large or run the other way; note: nearly all actives have a fitted effect of over 30% in size
Tau ThT inhib = inhibitors of human tau fibril formation, thioflavin T binding; P10636; recombinant tau K18 P301L, heparin-induced fibrillization, ThT fluorescence; Potency, µM (doses to about 57.4 µM), for inactives: at the highest dose activity, negative = inhibition, actives largely listed as inhibitors; 270,000 tested, 2.1% active; AID 1460; note: nearly all actives have a fitted effect of over 55% in size
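Tau K18 P301L fragment (15 uM unlabeled plus 0.24 uM Alexa 594-labeled) in 100 mM sodium acetate pH 7 with compound, fibrillization induced by 20 uM heparin for 6 hr at 37 C. Thioflavin T (30 uM) added, fluorescence read after 1 hr (ex 450, em 510 nm).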
JMJD2E inh = blocks human JMJD2E demethylase activity; B2RXH2; JMJD2E catalytic domain, FDH-coupled NADH fluorescence (FDH is formaldehyde dehydrogenase); Potency, µM (top dose mostly 57.1 µM), inactives show at the highest dose activity change, negative = inhibition, hits mostly inhibitors; 230,000 tested, 1.6% active; AID 2147; active = well fitted inhibition curve with a large enough effect, not every such curve was filed as active; inconclusive = small, poorly fitted or top-dose-only effect, or another doubt; inactive = no such curve, though single readings can be large or run the other way;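 note: 0% = wells with enzyme and -100% = buffer wells without enzyme; nearly all actives have a fitted effect of over 50% in size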
Target sequence (B2RXH2 1-337 limits assumed): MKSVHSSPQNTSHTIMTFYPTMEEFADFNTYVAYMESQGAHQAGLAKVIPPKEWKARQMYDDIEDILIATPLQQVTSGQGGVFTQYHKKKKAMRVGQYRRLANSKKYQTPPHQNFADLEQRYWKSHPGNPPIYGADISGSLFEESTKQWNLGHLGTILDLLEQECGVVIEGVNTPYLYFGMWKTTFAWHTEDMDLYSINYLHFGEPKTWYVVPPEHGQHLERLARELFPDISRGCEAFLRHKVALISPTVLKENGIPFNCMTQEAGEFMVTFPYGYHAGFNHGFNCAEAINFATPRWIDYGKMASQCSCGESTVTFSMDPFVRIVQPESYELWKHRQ
Tau fluor cs = counter-screen for tau fibril formation inhibitors | tau K18 P301L Alexa594 fluorescence, heparin fibrillization | Potency, µM (top dose mostly 57.7 µM), for the others: top-dose activity change, negative = decrease | 280,000 tested, 0.93% active | AID 1463; note: nearly all actives have a fitted effect of over 55% in size
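Human tau K18 P301L (15 uM unlabeled, 0.24 uM Alexa 594-labeled) in 100 mM sodium acetate pH 7 with 20 uM heparin, 6 hr at 37 C. ThT 30 uM added, 1 hr ambient; Alexa 594 FP and total fluorescence read at 555/632 nm.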
The depositor's hits bear a star; ? = inconclusive; nt = no result given; [ ] = dose if it differs, or a comment. In the library only some 3.4% were active in any assay of this set; here they are far more common. Unless noted, calls come from the whole dose curve; as a rule, active = well fitted curve in the direction sought with a large enough effect; inconclusive = small, poorly fitted or top-dose-only effect, or another doubt; inactive = no such curve, though single readings can be large; an effect the other way counts as inactive or inconclusive. Unless noted, % is set by controls: 0 for no effect and ±100 for the full control effect; potency is the fitted concentration of half-maximal effect.

SMILES	Tau fibril FP	RGS12 GoLoco inh	Tau ThT inhib	JMJD2E inh	Tau fluor cs
O=C(COC(=O)c1cc(-c2ccccc2)nc2ccccc12)Nc1ccc2c(c1)OCO2	?	-13%	-4%	62%	?
C=C(C)C(=O)OC1(C(F)(F)F)Oc2cc(C)ccc2NC1=O (centres undefined)	?	-1%	16µM*	-1%	-21%
Cc1ccc[n+](Cc2ccc([N+](=O)[O-])cc2)c1	-6%	4%	-10%	-5%	-13%
Cc1ccc(NC(=O)CCCN2C(=O)COc3ccc(C)cc32)c(Cl)c1	5%	nt	-13%	nt	-10%
Cc1ccc(NC(=O)CN2C(=O)N/C(=C/c3ccco3)C2=O)cc1	?	17%	?	16µM*	-24%
Nc1sccc1C(=O)c1ccc(Cl)cc1	7%	6%	-13%	9%	-20%
COc1c(Cl)cc(C(=O)N(Cc2ccc(C)o2)C2CCS(=O)(=O)C2)cc1Cl (centres undefined)	-9%	nt	-15%	nt	-23%
COc1ccc(NC(=O)c2cc3c(Cl)nc4ccccc4c3s2)cc1OC	7%	2%	?	14%	4.5µM*[quencher]
COc1cccc(CNC(=O)CN2C(=O)CCCc3ccccc32)c1OC	1%	nt	-7%	nt	-2%
O=C(N/N=C/c1ccccc1)c1ccc(OCc2ccccc2)cc1	-11%	2%	-20%	?	-11%
O=C(O)[C@H](C1NCCS1)N1C(=O)c2ccccc2C1=O (some centres undefined)	nt	1%[14.2 µM]	nt	nt	nt
O=C(CSc1nccn1-c1ncc(C(F)(F)F)cc1Cl)c1ccc(Cl)cc1	?	-7%	18µM*	6%	-15%
CN(C)c1ccc(/C=N/NC(=O)c2cccc(C(=O)N/N=C/c3ccc(N(C)C)cc3)n2)cc1	11%	1%	-16%	0%	-3%
Nc1cc(-c2ccc(OC(F)(F)F)cc2)nn1-c1ccc(Cl)c(Cl)c1	?	17%	20µM*	-18%	13µM*[quencher]
COc1ccc(CCNC(=O)C(CC(C)C)N2Cc3ccccc3C2=O)c(OC)c1OC (centres undefined)	-7%	nt	-2%	nt	-6%
Cc1ncoc1C(=O)Nc1nccs1	2%	nt	?	-5%	-12%
Cc1ccc(-c2nc(N)sc2-c2ccc(C)cc2)cc1	-14%	11%	?	?	14µM*[quencher]
CCOc1ccc(NC2=C(OC)C(=O)c3ccccc3C2=O)cc1	?	7%	10µM*	14µM*	?
O=C(CCCn1c(=O)c2cccn2c2ccccc21)NCCc1ccc(Cl)cc1	2%	nt	?	nt	-18%
S=C(Nc1ccc2nsnc2c1)NC1CCCCC1	?	-8%	28µM*	-6%	?
CCOC(=O)c1c(C)c(-c2ccccc2)n(CC(=O)NC(CC)Cc2ccccc2)c1C (centres undefined)	-5%	nt	-2%	nt	-14%
COc1ccc(CCNC(=O)Cn2c(=O)c3cccn3c3ccccc32)cc1OC	14µM*	nt	-6%	nt	?
COc1ccc(OC)c(/C(C)=N/Nc2ccc(C(=O)O)cc2)c1	-5%	-2%	7%	?	13%
O=C(Nc1cccc(Cl)c1)Nc1ccc2c(c1)OCO2	16%	0%	?	8%	14µM*[quencher]
COc1ccc(NC(=O)Cn2c(=O)n(-c3ccccc3)c(=O)c3ccc(C(=O)NCc4ccc5c(c4)OCO5)cc32)cc1	?	nt	13%	nt	-12%
SMILES	Tau fibril FP	RGS12 GoLoco inh	Tau ThT inhib	JMJD2E inh	Tau fluor cs
Cc1cc(C(=O)C(=O)Nc2nncs2)c(C)n1-c1ccc(Cl)cc1	5%	nt	-3%	nt	-6%
NC(=O)NC(=O)COC(=O)c1ccc(Cl)c(S(=O)(=O)N(Cc2ccccc2)c2ccc(Cl)cc2)c1	11µM*	10%	-7%	-10%	?
CSc1ncc(CN2CCc3c([nH]c4ccccc34)C2c2cccc(O)c2)cn1 (centres undefined)	2%	7%	-18%	?	16µM*[quencher]
CN(C)c1ccc(N/C=C/C(=O)c2ccc(F)cc2)cc1	-13%	1%	2µM*	13µM*	?
CC1CCCN(C(=S)SCC(=O)c2cc(Br)cc(Br)c2O)C1 (centres undefined)	?	102%	16µM*	?	?
O=C(COc1ccc(F)cc1)Nc1ccc2nc(SCC(=O)N3CCOCC3)sc2c1	1%	nt	-3%	nt	-13%
S=C(c1ccc(-c2ccccc2Cl)o1)N1CCOCC1	-14%	-3%	25µM*	-2%	?
O=C(Nc1ccccc1)Nc1ccc(Cl)c([N+](=O)[O-])c1	?	-4%	?	-4%	11µM*[quencher]
CCSc1ccc(C(=O)NCC(=O)O)cc1	-7%	-3%	-3%	6%	-7%
CN1C2C=C3C(C#N)=C(N)C(C#N)(C#N)[C@H](c4c(F)cccc4F)[C@H]3C1CC2 (some centres undefined)	?	4%	14µM*	?	-19%
COc1ccc(Nc2cc(C(=O)NCCCN(C)C3CCCCC3)c3ccccc3n2)c(OC)c1	4%	nt	?	nt	?
CCOc1cc(/C=N/Nc2nc(-c3cccs3)c(NC(C)=O)s2)ccc1O	-12%	4%	25µM*	-23%	?
O=C(N/N=C/c1ccc([N+](=O)[O-])o1)c1ccc(O)cc1	4%	12%	10µM*	?	-30%
O=C(N/N=C/c1ccc(-c2ccc(S(=O)(=O)Nc3ncccn3)cc2)o1)c1cc2ccccc2cc1O	?	25%	14µM*	?	?
CCCCOc1ccc(C(=O)Nc2ccc(N3CCN(C(C)=O)CC3)cc2)cc1	?	-10%	?	16%	-23%
COC(=O)c1cc(NC(=O)c2cc(-c3ccc(OC)cc3)oc2C(F)(F)F)ccc1N1CCOCC1	?	-1%	nt	?	8.9µM*[quencher]
Cc1ccc(NC(=O)Cc2c[nH]c3ccccc23)cc1S(=O)(=O)N1CCCCCC1	8%	-26%	-8%	-9%	14µM*[quencher]
CCOC(=O)C1CCN(C(=O)Cn2ncc3c4ccccc4n(Cc4ccc(F)cc4)c3c2=O)CC1	5%	nt	-10%	nt	-10%
COc1ccc(C(CC(=O)Nc2ccc(C(C)=O)cc2)N2Cc3ccccc3C2=O)cc1 (centres undefined)	-11%	nt	?	nt	-13%
CCOc1ccc(NCc2cc3cc(OC)ccc3[nH]c2=O)cc1	-6%	14%	6.3µM*	?	?
CC1CCCC(C)N1C(=O)Cn1cc(/C=C2/C(=O)Nc3ccccc32)c2ccccc21 (centres undefined)	14%	6.3µM*	14µM*	3%	?
COc1ccc(C(=O)c2cn(CC(=O)Nc3ccc4c(c3)OCCO4)c3ccc(OC)cc3c2=O)cc1	12%	nt	10%	nt	-19%
C[n+]1cccc(CNC(=O)/C=N/O)c1	-4%	14µM*	-2%	-2%	-2%
O=C(N/N=C/c1cn(-c2ccccc2)nc1-c1cc2ccccc2o1)c1c[nH]c2ccccc12	14µM*	24%	3%	5%	?

High-throughput results deposited in PubChem by National Center for Advancing Translational Sciences (NCATS).
